ERAP1 inh: human ERAP1 aminopeptidase inhibitors, primary screen, biochemical, single point, plate reader | inhibition, % at 10.7 µM | actives 0.15% (n = 340,000) | recombinant ERAP1, Leu-AMC fluorescence, 60 min;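 active means mean replicate inhibition of at least 30%, or all replicates individually reaching that 30% level; inactive means mean below 30% and not every replicate reaching it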
Target sequence (Q9NZ08 whole entry, looked up): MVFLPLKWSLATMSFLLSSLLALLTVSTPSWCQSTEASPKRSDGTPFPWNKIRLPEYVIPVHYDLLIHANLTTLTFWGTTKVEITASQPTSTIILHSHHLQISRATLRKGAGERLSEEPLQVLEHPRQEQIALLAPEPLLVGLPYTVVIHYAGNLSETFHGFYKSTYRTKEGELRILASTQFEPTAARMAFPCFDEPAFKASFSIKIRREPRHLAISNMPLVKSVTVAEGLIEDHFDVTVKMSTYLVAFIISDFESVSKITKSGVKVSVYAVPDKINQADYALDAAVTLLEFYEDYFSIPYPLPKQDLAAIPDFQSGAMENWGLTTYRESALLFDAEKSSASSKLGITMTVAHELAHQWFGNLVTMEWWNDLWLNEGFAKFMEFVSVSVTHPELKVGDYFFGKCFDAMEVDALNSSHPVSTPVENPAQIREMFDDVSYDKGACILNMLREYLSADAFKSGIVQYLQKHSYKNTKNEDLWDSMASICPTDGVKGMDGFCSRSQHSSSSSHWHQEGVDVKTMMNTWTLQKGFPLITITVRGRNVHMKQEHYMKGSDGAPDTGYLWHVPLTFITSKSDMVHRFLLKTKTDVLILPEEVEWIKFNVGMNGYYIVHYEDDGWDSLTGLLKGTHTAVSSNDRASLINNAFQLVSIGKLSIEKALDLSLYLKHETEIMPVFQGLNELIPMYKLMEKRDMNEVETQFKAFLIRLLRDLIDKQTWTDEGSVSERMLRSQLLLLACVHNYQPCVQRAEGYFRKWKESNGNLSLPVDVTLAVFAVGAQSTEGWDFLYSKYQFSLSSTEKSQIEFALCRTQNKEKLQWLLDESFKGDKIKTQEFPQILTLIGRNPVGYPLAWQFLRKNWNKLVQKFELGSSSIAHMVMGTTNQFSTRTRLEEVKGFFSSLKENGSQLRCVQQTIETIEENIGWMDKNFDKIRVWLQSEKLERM
rRNA inh HTS: reduced GFP signal of wild-type E. coli, primary screen, bacterial rRNA inhibitor project, GFP/RFP fluorescence, OD600, single point; GFP signal change (wild-type ribosome), % (no concentration beside the values); actives 1.6% (n = 350,000); E. coli WT GFP vs humanized-ribosome RFP mutants, 24 h; stronger effect = lower value; DMSO median 0, no signal -100;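 active means significant combined selectivity score with lowered wild-type GFP, culture density cut under 30%, mutant RFP and density less affected; inactive means any of these conditions unmet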
CaV13 ICDI inh: Primary screen for inhibitors of IQ motif and Ca2+-dependent inactivation inhibitor domain binding in CACNA1D, Förster resonance energy transfer in living cells, …. HEK cells, CFP/YFP FRET ICDI-IQ, plate reader, 10 min; percent FRET-ratio fall versus neutral wells. inhibition, % at 12.3 µM. actives 0.098% (n = 340,000). AID 743397;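 active means mean replicate inhibition of at least 30% and at least 1% of replicates passing that level; inconclusive means only one of the two criteria is met; inactive means neither criterion is met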
GSIS activator: GLuc luminescence reporter in INS-1E cells, primary screen for activators of glucose-dependent secretion of insulin; INS-1E GLuc reporter insulin secretion, 2-3 h; activation, % at 16.6 µM; actives 0.61% (n = 370,000); AID 743287, 2014;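 active means lowest replicate activation of at least 40%, so every replicate reaches that level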
PGC1a acetyl inh: inhibitors of PGC1a acetylation signal, primary screen, cell-based, U2OS, AlphaScreen, inhibitor mode. AlphaScreen anti-acetyl-lysine; with virally co-expressed GCN5 acetyltransferase. inhibition, % at 15.6 µM. actives 0.17% (n = 350,000). AID 651687, 2012;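 active means every replicate shows inhibition of at least 40%; inconclusive means mean inhibition at least 40% but some replicate below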
DENV2 CPE: inhibitors of DENV2 cytopathic effect, primary screen, cell-based, plate reader, single concentration | DENV2-infected cells, cytopathic effect rescue | CPE inhibition, % at 9.99 µM | actives 1.7% (n = 350,000) | AID 651640, 2012; in the data active means CPE inhibition above about 20%, passing the limit was not always enough; inconclusive means no clear call, values can overlap the other calls; tested in BHK-21 cells
Each line names hits and unclear results; the compound was inactive in the other large screens; ! = repeats disagree. Only some compounds are listed: those with a hit (about 3.2% of all), similar ones and a draw of the others.

CC(C)C1CC(CCNCc2ccc(N(C)C)cc2)(c2ccccc2)CCO1 (stereo unspecified)	none (no result: PGC1a acetyl inh)
CC(C)(C)Nc1nc2nonc2nc1NC(C)(C)C	rRNA inh HTS -49.3
COc1ccc2c3c([nH]c2c1)[C@@H](CO)N(C(=O)CN(C)C)CC31CN(Cc2ccccc2)C1	DENV2 CPE 39 (no result: CaV13 ICDI inh)
CNS(=O)(=O)c1cc(N(C)S(=O)(=O)c2ccc(C)cc2)c(C)cc1C	rRNA inh HTS -44.6
COc1ccc(S(=O)(=O)N(C)C[C@H]2OCCCC[C@@H](C)Oc3ccc(NC(=O)NC4CCCCC4)cc3C(=O)N([C@@H](C)CO)C[C@@H]2C)cc1	none (no result: CaV13 ICDI inh)
COC(=O)c1cc(C(=O)OC)n(Cc2ccc(F)cc2)c1C	rRNA inh HTS -40.5 (no result: PGC1a acetyl inh)
Cc1ccc(C(=O)Nc2ccnc(-c3cccnc3)n2)cc1	none
COc1ccc(NC(=O)N(C)C[C@H]2Oc3ncc(C#CC(C)C)cc3C(=O)N([C@@H](C)CO)C[C@H]2C)cc1	DENV2 CPE 38.9 (no result: CaV13 ICDI inh)
CC(C)NC(=O)N1CCCCN2[C@H](C1)[C@@H](c1ccc(C#CC3CC3)cc1)[C@@H]2CO	DENV2 CPE inconclusive (no result: CaV13 ICDI inh)
COc1cc(C(=O)N2CCCCC2c2cc(C(=O)NCc3cccnc3)no2)cc(OC)c1C (stereo unspecified)	none
C[C@@H]1CCCCO[C@@H](CN(C)Cc2ccncc2)[C@H](C)CN([C@@H](C)CO)C(=O)c2cc(NC(=O)C3CCCCC3)ccc2O1	none (no result: CaV13 ICDI inh)
O=C(NCC1CCCO1)[C@@H]1CSC2c3ccccc3C(=O)N21 (stereo partly specified)	none (no result: ERAP1 inh, rRNA inh HTS, DENV2 CPE)
CC(C)NC(=O)Nc1ccc2c(c1)C(=O)N([C@H](C)CO)C[C@@H](C)[C@H](CN(C)Cc1ccncc1)OCCCC[C@@H](C)O2	none (no result: CaV13 ICDI inh)
CCCCCCCCCCOC(=O)Cn1c(COc2ccccc2)[n+](C)c2ccccc21	ERAP1 inh 48.8, GSIS activator 127.4 (no result: PGC1a acetyl inh)
NC(=O)c1cc([N+](=O)[O-])ccc1NCc1cccnc1	CaV13 ICDI inh 41.9
C[C@H]1CCCCO[C@@H](CN(C)C(=O)c2ccncc2)[C@@H](C)CN([C@@H](C)CO)C(=O)c2cc(NC(=O)NC3CCCCC3)ccc2O1	DENV2 CPE 21 (no result: ERAP1 inh, CaV13 ICDI inh)
COc1ccc(C(=O)NC(=S)N(C)C2CCCCC2)cc1Br	DENV2 CPE 59 (no result: CaV13 ICDI inh)
Cc1ccccc1-c1ccccc1[C@@H]1[C@H](C#N)N(C(=O)c2cccc(F)c2)[C@H]1CO	none (no result: CaV13 ICDI inh)
COc1cc2c(cc1OC)CN(c1ncccc1[N+](=O)[O-])CC2	GSIS activator 50 (no result: PGC1a acetyl inh)
COCCCNc1ccn2nc(-c3ccc(Cl)cc3)cc2n1	DENV2 CPE 30 (no result: PGC1a acetyl inh)
CO[C@H]1CN(C)C(=O)c2ccc(NC(=O)NC(C)C)cc2OC[C@H](C)N(Cc2ccc(-c3ccccn3)cc2)C[C@@H]1C	none (no result: CaV13 ICDI inh)
C[C@H](CO)N1C[C@H](C)[C@H](CN(C)S(=O)(=O)c2cn(C)cn2)Oc2ncc(-c3ccc(F)cc3)cc2C1=O	none (no result: CaV13 ICDI inh)
CC(C)C1CC(CCNCc2ccc3c(c2)OCO3)(c2ccccc2)CCO1 (stereo unspecified)	rRNA inh HTS -24
CCC(=O)Nc1ccc2c(c1)C(=O)N(C)C[C@H](OC)[C@@H](C)CN(Cc1ccccn1)[C@H](C)CO2	none (no result: CaV13 ICDI inh)
O=C(NCCc1c[nH]c2ccccc12)/C(=C\c1cccnc1)NC(=O)c1ccccc1Br	DENV2 CPE 41.5
Cc1noc(C)c1NC(=O)Nc1ccc2c(c1)CC(=O)N([C@@H](C)CO)C[C@H](C)[C@H](CN(C)C)O2	DENV2 CPE 21.1 (no result: CaV13 ICDI inh)
COc1ccc(C#Cc2ccc([C@H]3[C@H]4CN(C(=O)Nc5ccccc5)CCCCN4[C@H]3CO)cc2)cc1	none (no result: CaV13 ICDI inh)
C[C@@H]1CN([C@@H](C)CO)C(=O)c2cc(NC(=O)CCCCCC(=O)Nc3ccccc3N)ccc2O[C@@H]1CN(C)Cc1ccc2c(c1)OCO2	DENV2 CPE 20 (no result: CaV13 ICDI inh)
CN1CCN(S(=O)(=O)c2cccc(C(=O)N(C)CC(=O)Nc3ccc(F)c(F)c3F)c2)CC1	ERAP1 inh 99.0 (no result: PGC1a acetyl inh)
Cc1ccc(S(=O)(=O)N(C)C[C@H]2Oc3ccc(NS(=O)(=O)c4cccs4)cc3C(=O)N([C@H](C)CO)C[C@@H]2C)cc1	none (no result: CaV13 ICDI inh)
C=CCC[C@@H](Cc1ccc(F)cc1)C(=O)OC[C@@H](NC(=O)[C@@H](CC=C)CC(=O)N[C@H](CO)Cc1ccccc1)C(C)(C)C	DENV2 CPE 25 (no result: GSIS activator, PGC1a acetyl inh)
O=C(Nc1nnc(-c2ccccn2)o1)c1cccc(Cl)c1	rRNA inh HTS -53.9
O=C(Nc1ccc(F)cc1)N1C[C@@H]2[C@H](c3ccccc31)[C@@H](CO)N2C(=O)c1ccccn1	none (no result: ERAP1 inh, CaV13 ICDI inh)
COc1ccc(/C=c2\s/c(=C\C(=O)C(C)(C)C)[nH]c2=O)cc1O	rRNA inh HTS -26.4
O=C(NCC[C@H]1CC[C@H](NC(=O)c2cnccn2)[C@@H](CO)O1)Nc1ccc(F)cc1	DENV2 CPE 22 (no result: CaV13 ICDI inh)
CCCNC(=O)N1C[C@H](C)[C@@H](OC)CN(C)C(=O)c2cc(NC(=O)C3CCC3)ccc2OC[C@@H]1C	none (no result: ERAP1 inh, CaV13 ICDI inh, DENV2 CPE)
O=C(N[C@H]1CC[C@H](CCNS(=O)(=O)c2ccc(Cl)cc2)O[C@H]1CO)c1cccnc1	none (no result: CaV13 ICDI inh)
O=S(=O)(Nc1ccc(N2CCOCC2)cc1)c1ccc(F)cc1	none (no result: CaV13 ICDI inh)
CCOC(=O)c1c(C)c(C(=O)N2CCN(c3ccccc3)CC2)c(C)n1C	none
CN(CC(=O)Nc1cccc(F)c1)C(=O)CNS(=O)(=O)c1ccc(N(C)C)c([N+](=O)[O-])c1	DENV2 CPE 89 (no result: PGC1a acetyl inh)
CC=Cc1ccc2n(c1=O)C[C@H]1[C@H](CO)[C@@H](C(=O)NCCC)[C@@H]2N1S(=O)(=O)c1cn(C)cn1 (mixture of isomers)	none (no result: ERAP1 inh, CaV13 ICDI inh, DENV2 CPE)
O=C(C=Cc1ccccc1)c1cccs1	rRNA inh HTS -22.2 (no result: PGC1a acetyl inh)
C[C@@H]1CN([C@@H](C)CO)C(=O)c2cccc(NC(=O)NC3CCCCC3)c2O[C@@H]1CN(C)C(=O)NC1CCCCC1	DENV2 CPE inconclusive (no result: CaV13 ICDI inh)
CCn1c2ccccc2c2cc(/C=N/NC(=O)c3ccncc3)ccc21	rRNA inh HTS -36 (no result: PGC1a acetyl inh)
O=[N+]([O-])c1cccc(-c2cc3cccc[n+]3cc2-c2cccc([N+](=O)[O-])c2)c1	none (no result: ERAP1 inh, rRNA inh HTS, DENV2 CPE)
O=C(O)c1ccc(Oc2ccc([N+](=O)[O-])cc2)c([N+](=O)[O-])c1	rRNA inh HTS -9.6
CO[C@@H]1CN(C)C(=O)c2cc(NS(=O)(=O)c3cn(C)cn3)ccc2OC[C@@H](C)N(Cc2cccc(F)c2)C[C@@H]1C	none (no result: CaV13 ICDI inh)
CC(=O)N(C)C[C@@H]1Oc2ncc(-c3ccccc3C)cc2C(=O)N([C@H](C)CO)C[C@@H]1C	none (no result: CaV13 ICDI inh)

From PubChem
